# Assay results: PubChem BioAssay AID463173 (ICCB-Longwood Screening Facility, Harvard Medical School, 2010)
# The campaign covered roughly 52,000 compounds. About 1,700 (3.3%) were called active. For the sample, actives were picked, then their nearest neighbours and some compounds at random. A number with no mark means an inactive call. Cut-off read from the data, not from the text of the source: active = survival mostly below about 52% (no sharp cut-off); inactive = mostly above about 56%.
# Tested on: Wild type
# Test: S. aureus survival, RN4220 and DeltatarO strains – OD600, teichoic acid synthesis inhibitors, primary screen (AID 463173)
# Conditions: S. aureus RN4220 wild type/DeltatarO growth, OD600, 18 h, hits give low values, screened at 18.75 µg/mL (by protocol)
row,SMILES,survival
1,COc1ccc(-c2nc3ccccc3o2)cc1NC(=O)C(C)(C)Oc1ccc(Br)cc1,0% (active)
2,Cc1ccc(C)c(Cn2c(=O)n(-c3ccc(Cl)cc3)c(=O)c3c(C)c(C)sc32)c1,73%
3,CCN(CC)c1nc(-c2ccc(C(C)(C)C)cc2)nc2ccccc12,-2% (active)
4,Cc1nn(C(=O)c2ccccc2F)c(C)c1S(=O)(=O)N1CCCCCC1,70%
5,COc1ccc(NC(=O)c2oc3ccccc3c2NC(=O)Cc2cccs2)cc1,90%
6,Cc1ccc2c(=O)c(C(=O)c3ccccc3)cn(CC(=O)Nc3ccccc3C)c2n1,65%
7,COc1ccc(C2=C(C)C(=NCc3ccc(OC(C)C)cc3)NS2(=O)=O)cc1,86%
8,CCCCC(=O)OCc1cc(=O)n2nc(C3CC3)sc2n1,135%
9,COc1ccc(NC(=O)Nc2nnc(N(CC(C)C)CC(C)C)s2)c(OC)c1,96%
10,CCOC(=O)c1c(NC(=O)CCCOc2ccccc2C)sc2c1CCC(C)C2 (stereo not given),6% (active)
11,NC(=O)c1ccccc1NC(=O)CSc1nc(N)cc(=O)[nH]1,111%
12,COc1ccc(-c2nc3cc(C(C)C)ccc3o2)cc1NC(=O)c1ccc(C)c(Cl)c1,5% (active)
13,Cc1ccc(-c2nc(CN(C)C)cc(CN(C)C)c2O)cc1,121%
14,COc1ccc(C(=O)/C=C/c2cn(CC(O)CN3CCc4ccccc43)c3ccccc23)cc1 (stereo not given),63%
15,CC1CCN(c2nc3ccccc3nc2SCC(=O)Nc2ccccc2C(C)C)CC1,-16% (active)
16,Cc1ccc(OCCn2c(CNc3ccccc3C)nc3ccccc32)cc1,57%
17,CCOC(=O)c1cnc2nc(NCc3cccc(Br)c3)[nH]n2c1=O,98%
18,COc1ccc(-c2nc3ccccc3s2)cc1NC(=O)COc1cccc(C)c1,39%
19,CCCOc1ccc(Nc2cc(C)nc(C)n2)cc1,82%
20,CCCCN(CC)CCNC(=O)c1c(C)oc2ncnc(N3CCOCC3)c12,76%
21,COc1ccc(-c2cc3ccc(O)c(CN4CCCC4)c3oc2=O)cc1,124%
22,OCc1nc2ccccc2n1Cc1ccccc1Cl,111%
23,c1ccc(Cn2nnnc2C(c2cccnc2)N2CCN(c3ccccc3)CC2)cc1 (stereo not given),113%
24,N#Cc1ccc2ccn(CC(N)=O)c2c1,95%
25,CCOC(=O)CNC(=O)CSc1cn(CC(=O)N2CCCCCC2)c2ccccc12,99%
